Laboratory results from PubChem BioAssay (NCATS).
Records with an inconclusive call do not appear. Entries that show only a call come without a potency. Active and inactive are the calls of the source. The call rests on the fitted dose curve; in most records, active means well fitted cell-killing curve with a large enough effect; inconclusive means small, poorly fitted or top-dose-only effect; inactive means flat fitted curve, though single readings scatter. Square brackets hold non-standard residues; d marks the D form. Peptide text beside a SMILES is read from it. * marks the point of attachment. ξ: configuration not given here. Hexanoyl = CCCCCC(=O)*; ξL = CC(C)CC(N)C(=O)O

Test: HPAF-II Cancer Cell Toxicity qHTS against the NCATS CANVASS Library (AID 1347346); further: nearly all actives have a fitted effect of over 55% in size
Conditions: HPAF-II viability, CellTiter-Glo ATP luminescence, 72 h; series mostly up to 38.3 µM
Outline: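 Cytotoxicity read-out was CellTiter-Glo luminescence after 72 h at 37 degrees C exposure of HPAF-II cells (1000/well) to compounds in an 11-point titration.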
Potency means the concentration at half of the fitted maximal effect.

Q: With `CC(=O)N[C@H](C)c1nc(/C=C/C=C/C(=O)CC2CC(=O)CC[C@]2(C)O)cs1` (stereo not given in full) as the compound, how does the Potency read?
A: inactive

Q: Which Potency does the source give for `CN1C(=O)C(=O)N2C(=C[C@]3(c4c[nH]c5ccccc45)c4ccccc4N[C@H]23)C1=O` here?
A: inactive

Q: For `CN1CC[C@]23c4ccccc4N[C@H]1[C@]21CCN(C)[C@H]3Nc2ccccc21`, which Potency is on record?
A: inactive

Q: For `C/C=C1/C2=CCCN3C(=O)O[C@H]([C@H]1O)[C@H]23`, which Potency is on record?
A: inactive

Q: Which Potency does the source give for `O=C1CC(c2ccc(O)cc2)Oc2ccccc21` (stereo not given) here?
A: inactive

Q: Which Potency does the source give for `COc1c(O)cc(O)c2c(=O)cc(-c3ccccc3)oc12` here?
A: inactive

Q: For `COC1C(C)OC(OCC23C[C@@H]4[C@H](C)CC[C@H]4C4(C=O)CC2C=C(C(C)C)C34C(=O)O)[C@@H](O)[C@H]1O` (stereo not given in full), which Potency is on record?
A: inactive

Q: With `CN1CC[C@@]2([C@@]34CCN(C)[C@@H]3Nc3ccccc34)c3ccccc3N[C@@H]12` as the compound, how does the Potency read?
A: inactive

Q: Which Potency does the source give for `COc1ccc(-c2oc3cc(OC)cc(OC)c3c(=O)c2O)cc1` here?
A: inactive

Q: With `CC[C@@H](C)[C@H]1NC(=O)C(CC(C)C)NC(=O)[C@@H](CC(C)C)NC(=O)[C@H](Cc2c[nH]c3ccccc23)NC(=O)CNC(=O)[C@@H](CC(N)=O)NC1=O` (stereo partly drawn) (cyclo(GW[dL][ξL][dI][dN])) as the compound, how does the Potency read?
A: inactive

Q: For `Cc1cc(O)cc2c1C(=O)c1c(O)cc(O)cc1C2=O`, which Potency is on record?
A: inactive

Q: With `C=C(Cl)[C@](Cl)(CBr)CC[C@@H](Br)C(C)(C)Cl` as the compound, how does the Potency read?
A: 6.68 µM (active)

Q: With `C=C(C)C(=O)O[C@H]1C[C@@]2(C)OC(=CC2=O)/C(C)=C\[C@H]2OC(=O)C(=C)[C@H]12` as the compound, how does the Potency read?
A: 6.68 µM (active)

Q: Which Potency does the source give for `C=C[C@]1(C)CC[C@@H]([C@H](C)C(=O)CC=C(C)C)O1` here?
A: inactive

Q: For `CC[C@@H]1C[C@@]2(CC)OC(=O)[C@@]3(CC)[C@H](CC)[C@@H]1[C@@H]23`, which Potency is on record?
A: inactive

Q: With `[C-]#[N+][C@@]12C(=O)[C@@H]3[C@@H](O[C@@]4(C(=O)N(C)c5cccc1c54)C3(C)C)C(=O)[C@@]2(C)C=C` as the compound, how does the Potency read?
A: inactive

Q: For `COC(=O)c1cccc2oc(-c3cccc4oc(-c5c(C)cccc5O)nc34)nc12`, which Potency is on record?
A: 2.66 µM (active)

Q: Which Potency does the source give for `C[C@@]12CCC[C@@](C)(C(=O)OP(=O)(O)OC[C@H]3O[C@@H](n4cnc5c(N)ncnc54)[C@H](O)[C@@H]3O)[C@H]1C[C@@H](O)[C@@]13C[C@@H](CC[C@@H]21)[C@](C)(O)C3` here?
A: 4.73 µM (active)

Q: Which Potency does the source give for `CCC(C)=C1OC(=O)[C@H](C)[C@H](O)[C@H](Cc2cccnc2)NC(=O)C(NC(=O)c2ncccc2O)C(C)OC1=O` (stereo not given in full) here?
A: inactive

Q: For `C[C@@]12CCC[C@@](C)(C(=O)O)[C@H]1CC[C@@]13C[C@@H](CC[C@H]12)[C@](C)(O)C3`, which Potency is on record?
A: inactive

Q: Which Potency does the source give for `O=C1OC(CCO)c2cccc(O)c21` (stereo not given) here?
A: inactive

Q: Which Potency does the source give for `C=C1C[C@]23C=CC(=O)[C@@](C)(CCCC(C)C(=O)N[C@@H](CO)C(=O)O)[C@@H]2C[C@@H]1CC3` (stereo not given in full) here?
A: inactive

Q: With `COc1cc2ccc(=O)oc2c(O)c1O[C@@H]1O[C@H](CO)[C@@H](O)[C@H](O)[C@H]1O` as the compound, how does the Potency read?
A: inactive

Q: With `C/C(=C\[C@@H](C)CC/C=C/CC/C=C/C(=O)O)[C@@H](O)[C@H](C)C(=O)CCCC1CC(=O)NC(=O)C1` as the compound, how does the Potency read?
A: inactive

Q: For `CO[C@@H](C[C@@H](C)[C@@H](O)/C=C/C=C/CNC(=O)C(C)(C)[C@H](O)\C(C)=C/C=C\C=C\Cc1cnco1)[C@]1(O)[C@@H](C)C(=O)N(C)[C@@]12COC2=O`, which Potency is on record?
A: inactive

Q: With `O=C1CC(c2ccc(O)cc2)Oc2cc(O)cc(O)c21` (stereo not given) as the compound, how does the Potency read?
A: inactive

Q: For `O=C1CC(c2ccc(O)cc2)Oc2cc(O)ccc21` (stereo not given), which Potency is on record?
A: inactive

Q: For `CN1CC[C@@]23c4ccccc4N[C@@H]1[C@@]21CCN(C)[C@@H]3Nc2ccccc21`, which Potency is on record?
A: inactive

Q: For `C[C@@]12CCC[C@@](C)(C(=O)O)[C@H]1C[C@@H](O)[C@@]13C[C@@H](CC[C@@H]21)[C@](C)(O)C3`, which Potency is on record?
A: inactive

Q: Which Potency does the source give for `O=Cc1ccc2n1C[C@]1(OC2)O[C@H](CO)[C@@H](O)[C@@H]1O` here?
A: inactive

Q: Which Potency does the source give for `C=C[C@@]1(C)CC[C@@H]([C@H](C)C(C)=O)O1` here?
A: inactive

Q: Which Potency does the source give for `C/C=C(/CO)C(=O)O[C@@H]1[C@H](O)[C@@H](C(=O)OC)O[C@@H]2C[C@H]3OC(n4cnc5c(N)ncnc54)[C@H](OC)[C@H]3O[C@@]12O` (stereo not given in full) here?
A: inactive

Q: With `C/C=C/[C@H]1[C@H]2C(=O)c3c(O)c(C)c(O)c(C)c3[C@]1(C(=O)O)C(=O)C=C2C` as the compound, how does the Potency read?
A: inactive

Q: For `C[C@@]12C[C@@H](C[C@@H]3C(=O)O[C@@H](c4ccoc4)[C@H](OC(=O)c4ccccc4)[C@@H]31)OC2=O`, which Potency is on record?
A: inactive

Q: With `C=C1CCC2C(C)(C(=O)O)CCC(CC/C(C)=C/C(=O)NC(CCC(N)=O)C(=O)O)[C@@]2(C)C1` (stereo not given in full) as the compound, how does the Potency read?
A: inactive

Q: For `C=C1[C@@]2(C)CC3C4(C)CCC(O)C(C)(C)C4CCC3(C)[C@]1(C(=O)OC)C(=O)C(C)(O)C2=O` (stereo not given in full), which Potency is on record?
A: inactive

Q: With `CC(C)=CCC[C@]1(C)[C@H]2CC(=O)[C@@]3(CO3)[C@@H]1C2` as the compound, how does the Potency read?
A: inactive

Q: With `CCCCCC(=O)N[C@@H](CC(C)C)C(=O)N[C@H](C=O)CCC(=O)O` (Hexanoyl-Leu-Glu-aldehyde) as the compound, how does the Potency read?
A: inactive

Q: Which Potency does the source give for `COc1ccc([C@@H]2c3cc4c(cc3C(=O)C(C)C2C)OCO4)cc1OC` (stereo not given in full) here?
A: inactive

Q: Which Potency does the source give for `CC1(C)CC[C@]2(CO)CC[C@]3(C)C(=CCC4[C@@]5(C)CC[C@H](O)C(C)(C)C5CC[C@]43C)C2C1` (stereo not given in full) here?
A: inactive
